Assay outcomes deposited in PubChem by National Center for Advancing Translational Sciences (NCATS).
Rows were chosen to be rich in hits. Some 10% of all compounds tested hit in one or more screens of this group.
Sfp PPTase inh: qHTS Assay for Inhibitors of Bacillus subtilis Sfp phosphopantetheinyl transferase (PPTase); 4'-phosphopantetheinyl transferase ffp (Bacillus subtilis), Q9F4F7; Biochemical Sfp PPTase activity, qHTS; Potency, µM, for the others: largest response in the series, negative = inhibition, actives largely listed as inhibitors; hit rate 3.5% among 310,000; AID 1490, 2009;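 note: the enzyme is Sfp with the accession as filed and its product quenches rhodamine fluorescence; potency is the fitted concentration of half-maximal effect; 0% = enzyme reaction without inhibitor and -100% = no enzyme wells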
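Buffer: 50 mM Hepes-Na pH 7.6, 10 mM MgCl2, 0.01% Nonidet P-40, 0.01% BSA. Enzyme 15 nM, pre-exposed to compound 15 min; substrates then added and fluorescence change tracked over 30 min.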
CCT modulator: High-Throughput Screening for Modulators of Cytosolic Chaperonin Activity | purified chaperonin ATPase assay, HTRF ADP detection, 30 min | activity change, % (no concentration beside the values), hits read low | hit rate 0.3% among 360,000 | AID 651819, 2012; in the data active = activity change below about -30%
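ATPase activity: ADP formed was measured by HTRF Transcreener (665/615 nm ratio) after 30 min at 37 deg C with 10 uM ATP. Compounds screened at one 76 uM concentration against 40 or 20 nM TRiC in Tris pH 7.4/KCl/MgCl2/DTT buffer.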
MmCpn inh: Inhibitors of TCP-1 ring complex (TRiC) of Methanococcus maripaludis (MmCpn): qHTS; purified Mm-Cpn ATPase, ADP Transcreener TR-FRET; AID 504842, 2011; Chaperonin Mm-Cpn (Methanococcus maripaludis); hit rate 0.031% among 330,000; Potency, µM (titrated, usually from 76.9 µM), inactives show top-dose activity, negative = inhibition, most hits filed as inhibitors; note: potency is the fitted concentration of half-maximal effect; nearly all actives have a fitted effect of over 80% in size
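Reaction buffer contained 30 mM Tris pH 7.4, 100 mM KCl, 5 mM MgCl2 and 1 mM DTT. Mm-CPN (25 nM final) hydrolysed 10 uM ATP over 30 min at 37°C; ADP was read by HTRF.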
PLK1 PBD inh: qHTS for Inhibitors of PLK1-PDB (polo-like kinase 1 - polo-box domain): Primary Screen; AID 720504, 2013; Serine/threonine-protein kinase PLK1 (Homo sapiens), P53350; Potency, µM, for the others: max response, negative = inhibition, most hits filed as inhibitors; Plk1 PBD binding of FITC phosphopeptide, fluorescence polarization; hit rate 2.8% among 360,000; note: potency is the fitted concentration of half-maximal effect; series mostly up to about 57 µM; nearly all actives have a fitted effect of over 65% in size
G9a block: qHTS Assay for Inhibitors of Histone Lysine Methyltransferase G9a. Potency, µM (series often up to 102 µM), inactives show at the highest dose activity, negative = inhibition, usual class: inhibitors. hit rate 8.8% among 350,000. AID 504332, 2011. G9a H3K9 monomethylation, AlphaScreen, 2 h. Histone-lysine N-methyltransferase EHMT2 (Homo sapiens), Q96KQ7; note: potency is the fitted concentration of half-maximal effect; nearly all actives have a fitted effect of over 75% in size
Target sequence (Q96KQ7 913-1193 limits assumed): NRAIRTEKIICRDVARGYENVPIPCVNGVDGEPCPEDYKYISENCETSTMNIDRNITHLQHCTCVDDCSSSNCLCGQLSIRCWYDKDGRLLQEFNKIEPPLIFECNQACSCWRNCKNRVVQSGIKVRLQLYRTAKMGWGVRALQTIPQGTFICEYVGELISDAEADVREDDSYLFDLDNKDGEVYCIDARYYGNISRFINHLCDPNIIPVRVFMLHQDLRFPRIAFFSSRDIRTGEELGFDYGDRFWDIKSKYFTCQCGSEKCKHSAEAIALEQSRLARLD
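Using a bead-based AlphaScreen, monomethylated H3K9 product from 2 h room-temperature reactions (G9a 20 nM, peptide 500 nM, SAM 20 uM) was detected with 0.5 ug/mL rabbit anti-H3K9me1 antibody.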
VDR inh: Inhibitors of the vitamin D receptor (VDR): qHTS. Vitamin D3 receptor (Homo sapiens), P11473. VDR-SRC2-3 peptide fluorescence polarization, 2 h. Potency, µM, inactives show max response, negative = inhibition, usual class: inhibitors. hit rate 0.93% among 400,000; note: potency is the fitted concentration of half-maximal effect
Target sequence (P11473 whole entry, looked up): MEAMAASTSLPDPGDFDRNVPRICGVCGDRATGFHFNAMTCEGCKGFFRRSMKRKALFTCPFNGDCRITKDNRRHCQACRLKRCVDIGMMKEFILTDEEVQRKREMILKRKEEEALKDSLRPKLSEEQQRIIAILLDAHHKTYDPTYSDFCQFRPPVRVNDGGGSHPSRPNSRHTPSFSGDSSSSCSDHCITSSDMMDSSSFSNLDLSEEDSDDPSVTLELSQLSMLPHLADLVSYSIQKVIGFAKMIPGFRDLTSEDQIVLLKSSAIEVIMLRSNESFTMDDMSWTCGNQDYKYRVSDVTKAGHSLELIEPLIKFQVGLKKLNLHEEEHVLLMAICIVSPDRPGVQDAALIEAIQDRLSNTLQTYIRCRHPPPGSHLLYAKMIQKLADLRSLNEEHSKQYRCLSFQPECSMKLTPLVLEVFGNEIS
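Inhibition of the VDR/SRC2-3 peptide interaction is quantified by fluorescence polarization. Compounds (23 nl, pintool) incubate with the reagents for 2 hours at ambient room temperature.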
Numbers without * were called inactive; ? = inconclusive; . = no result given; [ ] = another dose, or the depositor's remark. Unless noted, calls come from the whole dose curve; as a rule, active = well fitted curve in the direction sought with a large enough effect; inconclusive = small, poorly fitted or top-dose-only effect, or another doubt; inactive = no such curve, though single readings can be large; an effect the other way counts as inactive or inconclusive. Unless noted, % is set by controls: 0 for no effect and ±100 for the full control effect.

SMILES | Sfp PPTase inh | CCT modulator | MmCpn inh | PLK1 PBD inh | G9a block | VDR inh
CCC1(C)Cc2c(C#N)c(N)n(N)c(=S)c2CO1 (configuration not stated) | -16% | -1 | -3% | 27µM* | ? | -20%
CCOc1ccc(NC(=O)CSc2nc3nc(C)c(Cc4ccccc4)c(C)n3n2)cc1 | . | . | . | . | -3%[59 µM] | 11%
COC(=O)c1ccc(Oc2cc(C)nc(SC)n2)cc1 | 10% | -4 | 1% | 12µM* | 11%[59 µM] | ?
COc1ccc2c(c1)[n+](=O)c(C(C)=O)c(C)n2[O-] | -27% | 0 | -6% | ? | 28µM* | -4%
O=C(COC(=O)c1ccccc1Br)NCC1CCCCC1 | . | 1 | 1% | 4% | . | -20%
Cc1ccc(CSc2nncn3c2cc2sccc23)cc1 | . | . | . | . | -1%[59 µM] | 7%
CC(C)(Cc1cccc(CC(C)(C)C(=O)O)c1)C(=O)O | 21% | -3 | -4% | -4% | 14% | -15%
O=C(Cn1c(=O)c2cccn2c2ccc(F)cc21)NCCCN1CCN(c2ccccc2F)CC1 | 15% | 0 | 5% | -2% | 45µM* | 4%
Cc1c(C(=O)O)cnc2c([N+](=O)[O-])cnn12 | 7% | -2 | -1% | 3.4µM* | 56µM* | 35µM*
Oc1ccc2cccnc2c1 | 0% | -1 | -2% | 27µM* | -38%[12.7 µM] | -6%
CC(C)(C)c1csc(NNC(=O)c2ccc(Cl)cc2)n1 | 45µM* | -2 | 0% | ? | 40µM* | -3%
CC(=O)c1ccc2c(c1)N(CCCN1CCC(CCO)CC1)c1ccccc1S2 | 10% | 0 | -4% | -11% | -10%[59 µM] | -4%
COC(=O)c1ccc(C(=O)N2CCCC(Nc3ccc(C(C)C)cc3)C2)cc1 (configuration not stated) | -4% | -2 | -3% | -6% | 79µM* | 6%
Cc1cc(C)nc(SCNC(=O)c2ccc(Cl)cc2)n1 | 56µM* | -1 | 0% | -9% | 50µM* | -2%
CCOc1ccc(/C=C2/SC(=S)N(CCC(=O)Nc3ccc(C(=O)O)cc3)C2=O)cc1 | 0% | 0 | 0% | ? | 16µM* | 11%
C[C@H](Cc1ccccc1)Nc1ncnc2c1ncn2[C@@H]1O[C@H](CO)[C@H](O)[C@H]1O | . | . | . | . | 10% | .
Cc1cc(/C([O-])=C(/C(=S)Nc2ccccc2)[n+]2ccccc2)c(C)n1-c1ccccc1 | -10% | 0 | -3% | -10% | 50µM* | -10%
COc1ccc(N2CCN(C(=O)c3ccc4nc(N5CCCCC5)sc4c3)CC2)cc1 | 7% | 2 | -3% | ? | 8.9µM* | 14%
CCOc1ccccc1N1CC(C(=O)N(Cc2nnc(-c3ccccc3Cl)o2)C2CC2)CC1=O (configuration not stated) | . | -36* | 0% | 0% | 4%[0.501 µM] | 2%
COc1ccccc1-c1ccc(/C=C2/C=C(CC(C)C)OC2=O)o1 | 50µM* | -1 | -6% | -18% | 10µM* | ?
CC(=O)N1CCc2cc(Br)cc(S(=O)(=O)N3CCN(c4cc(C)ccc4C)CC3)c21 | . | . | . | . | -29%[59 µM] | -21%
O=c1c2sc3ccccc3c2n(Cc2cccc(C(F)(F)F)c2)c(=O)n1Cc1ccc(F)cc1 | . | . | . | . | 31%[59 µM] | -2%
CN(C)c1ccc(/C=N/N2C(=O)c3ccccc3C2=O)cc1 | -3% | -2 | 2% | -17% | 21%[59 µM] | 26%
C/C=C/COC(=O)c1[nH]c2c(c1C)C(=O)CC(c1ccco1)C2 (configuration not stated) | 50µM* | 0 | -3% | ? | 45µM* | ?
CC(=O)Nc1ccc(N=C(C2=C(O)c3ccccc3C2=O)c2ccccc2)cc1 | -9% | 0 | 4% | ? | 40µM* | 3%
SMILES | Sfp PPTase inh | CCT modulator | MmCpn inh | PLK1 PBD inh | G9a block | VDR inh
COC(=O)/C=C1/S/C(=N/NC(=O)c2ccc(OC)cc2)NC1=O | 2% | 0 | -16% | -13% | 39% | -2%
Cc1ccccc1NC(=O)Cn1c(=O)oc2cc(Br)ccc21 | . | . | . | . | -30%[59 µM] | 5%
CCn1c(Cn2nnc(-c3ccccc3)n2)nnc1SCC(=O)Nc1ccc(N(C)C)cc1 | 12% | -8 | 0% | -5% | 13µM* | 1%
CC1=C(C(=O)OCC(C)C)C(c2ccc(Br)s2)NC(=O)N1 (configuration not stated) | 10% | -3 | 0% | 0% | 1% | -17%
CN(C)S(=O)(=O)c1ccc(Cl)c(NC(=O)COc2ccccc2[N+](=O)[O-])c1 | -8% | -5 | 0% | -11% | 3%[59 µM] | -27%
CCCn1c(SCC(=O)Nc2ccccc2N2CCCCC2)nc2c1c(=O)n(C)c(=O)n2C | 35µM* | -3 | ? | -7% | 21%[59 µM] | 72%
C/C=C/C(=O)C[C@H]1CC[C@@H](C)[C@@H](CCO)O1 | -1% | . | . | . | . | -8%
O=C(N/N=C/c1sc(N2CCCCC2)nc1-c1cccs1)C1CC1 | 56µM* | 0 | -9% | -14% | 25µM* | -8%
O=C(Nc1ccc2nc(-c3ccccc3)[nH]c2c1)c1cccs1 | 6% | 2 | -2% | -8% | ? | 5%
Cc1ccn2c(c1)nc(=S)n2C(=O)c1ccccc1 | -17% | -3 | 1% | 21µM* | 45µM* | -5%
CC(C)OC(=O)c1cccc(C(=O)O)n1 | 50µM* | 1 | -1% | 2% | 2.5µM* | 5%
Cc1noc(C)c1CSc1nc2ccccc2nc1NS(=O)(=O)c1ccc(Cl)cc1 | 5% | -1 | -2% | 6µM* | ? | -7%
CN(CC(=O)Nc1cccc(F)c1)CC(=O)N1CCc2ccccc21 | . | -4 | 0% | 1% | ? | -12%
Cc1ccc(-n2nc3c(=O)n(CC(=O)NC(C)C)nc(C)c3c2C)cc1 | . | . | . | . | -1%[59 µM] | 0%
COc1ccc(OC)c(CCNC(=O)CS(=O)(=O)Cc2nc(-c3cccc(Cl)c3)oc2C)c1 | . | . | . | . | -40%[59 µM] | -5%
CC(C)CCNC(=O)c1ccc2nc(CCc3ccccc3)oc2c1 | . | . | . | . | 3%[59 µM] | 7%
CC(C)(C)C(=O)OCC(=O)C1CCC2C3CCC4=CC(=O)CCC4(C)C3CCC12C (configuration not stated) | 8% | . | . | . | 23%[59 µM] | -5%
COc1ccc(S(=O)(=O)N2CCOCC2)cc1NC(=O)Cc1coc2cc(C)c(C)cc12 | 1% | -5 | -3% | -2% | 50µM* | 27%
